According to PubChem BioAssay AID1345085 (National Center for Advancing Translational Sciences (NCATS), 2018):
Records with an inconclusive call do not appear. A number with no mark means an inactive call. Activity calls are given as the source filed them. Calls follow the shape of the dose curve; as a rule, active = well fitted cell-killing curve with a large enough effect; inconclusive = small, poorly fitted or top-dose-only effect, or effect the other way; inactive = no such curve, though single readings can be large or run the other way.

Tested on: SW626
Test: Confirmatory qHTS for gynecologic anti-cancer compounds from libraries of approved drugs and bioactive compounds; also: nearly all actives have a fitted effect of over 55% in size
Settings: gynecologic cancer cell panel viability, ATPlite luminescence, 48 h; series mostly up to 57.6 µM; activity change, negative = viability loss: at the top concentration
Procedure, shortened: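 ATPlite luminescence read-out of cell viability; IC50 from 11-point 1:3 titrations, 57.5 uM to 0.977 nM, 48 h compound exposure at 37 C, 5% CO2. Cells seeded at 1,000/well 16 h before dosing.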
% is scaled to controls: 0 for no effect and ±100 for the full control effect; potency is read from the fitted curve at half-maximal effect.

SMILES	activity change, negative = viability loss [%]	Potency
O=C1N(c2ccccc2)c2ccccc2C1(Cc1ccncc1)Cc1ccncc1	4.32	
O=c1[nH]c(=O)n([C@H]2C[C@H](O)[C@@H](CO)O2)cc1Br	-12.2	
CCCS(=O)c1ccc2nc(NC(=O)OC)[nH]c2c1 (stereo not given)	-17.9	
CCN[C@H]1C[C@H](C)S(=O)(=O)c2sc(S(N)(=O)=O)cc21	47.2	
O=C(c1ccc(F)c(F)c1Nc1ccc(I)cc1F)N1CC(O)([C@@H]2CCCCN2)C1		9.68 µM (active)
CN(C)CC/C=C1\c2ccccc2COc2ccccc21	-3.29	
CNc1nc(Nc2ccc(C(=O)N3CCOCC3)cc2OC)ncc1Cl	5.85	
CC(C)C[C@H](NC(=O)[C@H](CCc1ccccc1)NC(=O)CN1CCOCC1)C(=O)N[C@@H](Cc1ccccc1)C(=O)N[C@@H](CC(C)C)C(=O)[C@@]1(C)CO1		1.09 µM (active)
CC(=O)OC12COC1CC(O)C1(C)C(=O)C(O)C3=C(C)C(OC(=O)C(O)C(NC(=O)OC(C)(C)C)c4ccccc4)CC(O)(C(OC(=O)c4ccccc4)C21)C3(C)C (stereo not given)	8.89	
CC(C)(C)C(=O)OCOP(=O)(COCCn1cnc2c(N)ncnc21)OCOC(=O)C(C)(C)C		17.2 µM (active)
c1cc(N[C@@H]2CCNC2)nc(-c2cnc3ccc(-c4cn[nH]c4)cn23)c1	20.5	
Cc1ccc(C(N)=O)cc1Nc1nccc(-c2cn(C(C)C)c3cnccc23)n1	8.56	
OCc1ccc(-c2ccc(-c3ccc(CO)s3)o2)s1		10.6 µM (active)
O=C(CCCCCCC(=O)Nc1ccccc1)NO		2.17 µM (active)
Cc1ccc(C(=O)Nc2ccc(CN3CCN(C)CC3)c(C(F)(F)F)c2)cc1C#Cc1cnc2[nH]ncc2c1		1.72 µM (active)
